# From PubChem BioAssay AID624405 (Broad Institute, 2012)
# About 250 (13%) of roughly 1,900 compounds were called active. Not shown: some 4% with an inconclusive outcome.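 The calls were made as follows: active = fitted curve reaches 40% rescue activity at or below the top valid dose, in every test run; inconclusive = test runs disagree, some active and some inactive; inactive = every run misses the threshold or moves the wrong way.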 A selection follows. Entries with a potency or affinity are not part of this list.
# Test: suppressors of statin myotoxicity in myotubes, dose response, cell-based, C2C12 myotubes, ATP luminescence, cherry pick (AID 624405);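 also: myotubes are challenged with simvastatin at 10 µM to lower ATP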
# Conditions: C2C12 myotubes + simvastatin, 48 h, scaled: DMSO wells 0, geranylgeraniol wells 100; series mostly up to 19.5 µM; rescue activity (ATP increase): at the top concentration
row,SMILES,rescue activity (ATP increase)
1,CC(C)CNc1ncnc2c1cnn2Cc1ccc(Cl)cc1,15% (inactive)
2,Cc1ccc(Cn2ncc3c(NCCCN(C)C)ncnc32)cc1,23.2% (inactive)
3,Clc1ccc(Cn2ncc3c(N4CCOCC4)ncnc32)cc1,20.7% (inactive)
4,CCN(CC)c1ncnc2c1cnn2Cc1ccc(Cl)cc1,29.6% (inactive)
5,Cc1ccc(Cn2ncc3c(N4CCCC4)ncnc32)cc1,19.3% (inactive)
6,CCC(C)Nc1ncnc2c1cnn2Cc1ccc(Cl)cc1 (stereo not drawn),3.88% (inactive)
7,COc1ccccc1N1CCN(C(=O)c2cc(-c3ccc(F)cc3)[nH]c2C)CC1,9.61% (inactive)
8,COc1cc(C)c(S(=O)(=O)n2ccc(C)n2)cc1C,25.8% (inactive)
9,C[C@@H]1CN([C@@H](C)CO)C(=O)c2cc(C3=CCCCC3)cnc2O[C@H]1CN(C)Cc1ccccc1F,-13.2% (inactive)
10,CC(=O)Nc1sc2c(c1C#N)CCC(C)C2 (stereo not drawn),47.3% (inactive)
11,Cc1noc(C)c1NC(=O)Nc1ccc2c(c1)CC(=O)N([C@H](C)CO)C[C@H](C)[C@@H](CN(C)Cc1ccc(Oc3ccccc3)cc1)O2,-27.8% (inactive)
12,C[C@H]1CCCCO[C@H](CN(C)S(=O)(=O)c2cccs2)[C@@H](C)CN([C@@H](C)CO)C(=O)c2cc(NC(=O)Nc3ccc(F)cc3)ccc2O1,-16.9% (inactive)
13,C[C@H](CO)N1C[C@H](C)[C@H](CN(C)Cc2ccc(Oc3ccccc3)cc2)Oc2ccc(NC(=O)Nc3ccc(C(F)(F)F)cc3)cc2CC1=O,-13.6% (inactive)
14,C[C@H](CO)N1C[C@H](C)[C@@H](CN(C)Cc2ccc(-c3ccccc3)cc2)Oc2ccc(NC(=O)c3ccncc3)cc2CC1=O,18.2% (inactive)
15,Cc1c(Cl)cccc1NC(=O)CNC(=O)Cc1n[nH]c(=O)c2ccccc12,14.5% (inactive)
16,C[C@@H]1CCCCO[C@@H](CN(C)C(=O)Nc2cccc3ccccc23)[C@H](C)CN([C@H](C)CO)C(=O)c2cc(NS(=O)(=O)c3ccc(Cl)cc3)ccc2O1,-2.76% (inactive)
17,O=C(Nc1ccc(S(=O)(=O)N2CCCCCC2)cc1)c1ccco1,-49.5% (inactive)
18,N#Cc1nc(-c2ccco2)oc1NCCCn1ccnc1,-0.838% (inactive)
19,N#Cc1nc(COc2ccccc2)oc1N1CCOCC1,-18.8% (inactive)
20,CCCOc1cc(C)c(Cl)cc1S(=O)(=O)N(CC)CC,4.93% (inactive)
21,Cc1ccc(S(=O)(=O)Nc2ccc3c(c2)C(=O)N([C@@H](C)CO)C[C@@H](C)[C@H](CN(C)Cc2ccc(Cl)c(Cl)c2)O3)cc1,25.1% (inactive)
22,C[C@@H]1CCCCO[C@H](CN(C)C(=O)Nc2ccc(F)cc2)[C@H](C)CN([C@@H](C)CO)C(=O)c2cc(NC(=O)Cc3ccccc3)ccc2O1,-7.06% (inactive)
23,CC(C)c1ccc(CNc2nc3nc4c(c(=O)n3[nH]2)CCC4)cc1,32.7% (inactive)
24,Cc1ccc(S(=O)(=O)Nc2ccc3c(c2)CC(=O)N([C@@H](C)CO)C[C@H](C)[C@@H](CN(C)S(=O)(=O)c2cccs2)O3)cc1,10.3% [at 21 µM] (inactive)
25,CN(CC(=O)NCc1ccco1)CC(=O)Nc1ccc(F)c(F)c1F,10.1% (inactive)
26,COc1cc(NC(=O)COC(=O)c2cc(S(=O)(=O)N3CCOCC3)ccc2F)cc(OC)c1,-14.9% (inactive)

row,SMILES,rescue activity (ATP increase)
1,COc1cc2c(C(=O)NCCCN3CCN(c4cccc(Cl)c4)CC3)cn(C)c(=O)c2cc1OC,-33.9% (inactive)
2,COc1ccc(S(=O)(=O)Nc2ccc3c(c2)C(=O)N([C@@H](C)CO)C[C@@H](C)[C@H](CN(C)C(=O)Nc2cccc4ccccc24)OCCCC[C@@H](C)O3)cc1,6.81% (inactive)
3,COc1cccc(NC(=O)CSc2nc(C)cs2)c1,6.93% (inactive)
4,Cc1csc(SCC(=O)Nc2cccc(S(=O)(=O)N3CCCC3)c2)n1,-1.35% (inactive)
5,COc1ccc(S(=O)(=O)Nc2cccc3c2O[C@H](CN(C)C(=O)Nc2ccc(C(F)(F)F)cc2)[C@H](C)CN([C@H](C)CO)C3=O)cc1,36.2% (inactive)
6,C[C@H](CO)N1C[C@H](C)[C@H](CN(C)Cc2ccc(Oc3ccccc3)cc2)Oc2ccc(NC(=O)Nc3ccc(F)cc3)cc2CC1=O,-9.22% [at 21 µM] (inactive)
7,C[C@@H]1CN([C@@H](C)CO)C(=O)c2cc(C#Cc3ccccc3F)cnc2O[C@H]1CN(C)S(=O)(=O)c1ccccc1F,23.5% (inactive)
8,CCN(CC)CC(=O)n1c2c(c3ccccc31)CCCC2,4.55% (inactive)
9,Clc1ccc(Cn2ncc3c(NCc4ccccc4)ncnc32)cc1,-175% (inactive)
10,O=C(Nc1ccc(S(=O)(=O)N2CCC(C(=O)NC3CCCCC3)CC2)cc1)c1ccco1,-43.5% (inactive)
11,Nc1ccc2c(S(=O)(=O)O)cccc2c1S(=O)(=O)O,2.73% (inactive)
12,O=C(Cn1nnc(-c2ccncc2)n1)N(C1CCCCC1)C1CCCCC1,0.984% (inactive)
13,COCCn1nnnc1CN(CCc1ccc(OC)c(OC)c1)Cc1cc2ccc(C)cc2[nH]c1=O,-20% (inactive)
14,COc1ccc(NC(=O)Nc2ccc3c(c2)CC(=O)N([C@@H](C)CO)C[C@@H](C)[C@H](CN(C)C(=O)Nc2cccc4ccccc24)O3)cc1,14.7% (inactive)
15,O=C(CCC1COc2ccccc2O1)Nc1ccccn1 (stereo not drawn),3.48% (inactive)
16,C[C@@H]1CCCCO[C@@H](CN(C)S(=O)(=O)c2ccc(Cl)cc2)[C@@H](C)CN([C@@H](C)CO)C(=O)c2cc(NS(C)(=O)=O)ccc2O1,-3.2% (inactive)
17,C[C@@H]1CCCCO[C@@H](CN(C)S(=O)(=O)c2ccc(Cl)cc2)[C@@H](C)CN([C@H](C)CO)C(=O)c2cc(NS(C)(=O)=O)ccc2O1,-1.83% (inactive)
18,CCC(=O)c1ccc(OCC(=O)O)cc1,0.815% (inactive)
19,COc1cc(OC)cc(-c2nc3nc(C)c(CCC(=O)O)c(C)n3n2)c1,6.93% (inactive)
20,O=C(CSc1nnc2ccccn12)NNC(=O)c1cccc(Cl)c1,21.5% (inactive)
21,COC(=O)c1ccc(CSc2nc3c(cnn3-c3ccc(C)c(C)c3)c(=O)[nH]2)o1,-19.7% (inactive)
22,COc1ccc(S(=O)(=O)Nc2ccc3c(c2)C(=O)N([C@H](C)CO)C[C@H](C)[C@@H](CN(C)S(=O)(=O)c2ccc(F)cc2)OCCCC[C@H](C)O3)cc1,-6.4% (inactive)
23,COc1ccc(CC(=O)Nc2cc(C)on2)cc1,10.1% (inactive)
24,C[C@@H]1CCCCO[C@H](CN(C)C(=O)Cc2ccccc2)[C@@H](C)CN([C@@H](C)CO)C(=O)c2cc(NS(=O)(=O)c3cn(C)cn3)ccc2O1,-34.5% [at 10 µM] (inactive)
25,O=S(=O)(c1ccccc1C(F)(F)F)N1CCN(S(=O)(=O)c2ccccc2C(F)(F)F)CC1,16% (inactive)
26,CN1C(=O)c2cc(NC(=O)c3cnccn3)ccc2OC[C@H]2O[C@H](CC(=O)NCC3CCCCC3)CC[C@H]21,0.092% [at 21 µM] (inactive)

row,SMILES,rescue activity (ATP increase)
1,O=C(O)c1ccc(C(=O)c2ccc3c(c2)C(=O)N(Cc2ccco2)C3=O)cc1,10.5% (inactive)
2,Cc1noc(C)c1S(=O)(=O)Nc1ccc2c(c1)C(=O)N([C@H](C)CO)C[C@H](C)[C@@H](CN(C)C(=O)Nc1cccc3ccccc13)O2,27.1% [at 21 µM] (inactive)
3,COc1ccc(C#Cc2cnc3c(c2)C(=O)N([C@@H](C)CO)C[C@H](C)[C@H](CN(C)C(=O)Nc2cccc(OC)c2)O3)cc1,-1.46% (inactive)
4,C[C@H](CO)N1C[C@H](C)[C@@H](CN(C)Cc2ccc(C(=O)Nc3ccccc3N)cc2)Oc2ccc(NC(=O)Nc3cccc4ccccc34)cc2C1=O,9.69% [at 16 µM] (inactive)
5,COc1ccc(NC(=O)Nc2ccc3c(c2)C(=O)N([C@@H](C)CO)C[C@H](C)[C@H](CN(C)Cc2ccc(C(F)(F)F)cc2)OCCCC[C@@H](C)O3)cc1,-38.9% (inactive)
6,COc1ccc(N=Cc2sc(O)c3ccccc23)cc1,19.5% (inactive)
7,C[C@@H]1CN([C@H](C)CO)C(=O)c2cc(C3=CCCCC3)cnc2O[C@H]1CN(C)Cc1ccccc1F,-23.7% (inactive)
8,Cn1c(CCN2CCCCC2)nc2cc(NC(=O)Nc3ccccc3)ccc21,-7.55% (inactive)
9,CC(C(=O)N1CCCc2ccccc21)N1C(=O)c2ccccc2C1=O (stereo not drawn),-3.35% (inactive)
10,CCN(CC)C(=O)c1ccc(NS(=O)(=O)c2ccccc2)cc1,0.963% (inactive)
11,NNC(=O)COc1cccc2cccnc12,37.3% (inactive)
12,O=c1[nH]c(Nc2ccccc2Cl)cc2ccccc12,-28.7% (inactive)
13,CC(C)(C)C(=O)COC(=O)CNC(=O)c1ccc(Oc2ccccc2)cc1,0.797% (inactive)
14,C[C@H]1CN([C@@H](C)CO)C(=O)Cc2cc(N(C)C)ccc2O[C@@H]1CN(C)Cc1ccc(Cl)c(Cl)c1,22.2% [at 21 µM] (inactive)
15,Cc1ccc(S(=O)(=O)Nc2ccc3c(c2)CC(=O)N([C@H](C)CO)C[C@@H](C)[C@H](CN(C)Cc2ccc(Cl)c(Cl)c2)O3)cc1,21.4% (inactive)
16,C[C@@H]1CN([C@H](C)CO)C(=O)Cc2cc(NS(C)(=O)=O)ccc2O[C@@H]1CN(C)Cc1ccc(Cl)c(Cl)c1,27.2% (inactive)
17,C[C@@H]1CN([C@H](C)CO)C(=O)Cc2cc(NS(=O)(=O)c3ccc(Cl)cc3)ccc2O[C@H]1CN(C)Cc1ccc(Cl)c(Cl)c1,32% (inactive)
18,Cc1ccc(S(=O)(=O)Nc2ccc3c(c2)CC(=O)N([C@@H](C)CO)C[C@@H](C)[C@H](CN(C)Cc2ccc(Cl)c(Cl)c2)O3)cc1,29% (inactive)
19,Cc1ccc(S(=O)(=O)Nc2ccc3c(c2)CC(=O)N([C@H](C)CO)C[C@@H](C)[C@@H](CN(C)Cc2ccc(Cl)c(Cl)c2)O3)cc1,26.6% (inactive)
20,C[C@@H]1CN([C@H](C)CO)C(=O)Cc2cc(N(C)C)ccc2O[C@@H]1CN(C)Cc1ccc(Cl)c(Cl)c1,34.4% (inactive)
21,Cc1ccc(S(=O)(=O)Nc2ccc3c(c2)CC(=O)N([C@@H](C)CO)C[C@@H](C)[C@@H](CN(C)Cc2ccc(Cl)c(Cl)c2)O3)cc1,13.8% [at 21 µM] (inactive)
22,C[C@H](CO)N1C[C@H](C)[C@@H](CN(C)C(=O)Nc2ccc(C(F)(F)F)cc2)OCCCC[C@H](C)Oc2ccc(NC(=O)Nc3cccc4ccccc34)cc2C1=O,-7.78% (inactive)
23,CC(=O)c1ccc(NC(=O)c2cc(-c3cccs3)on2)cc1,-10.8% (inactive)
24,C=C[C@@H]1c2c(F)cccc2N(S(=O)(=O)c2ccc(C)cc2)[C@H](c2ccc(C(=O)OC)cc2)C1(C#N)C#N,-79.5% (inactive)
25,Cc1noc(C)c1NC(=O)N(C)C[C@@H]1OCCCC[C@@H](C)Oc2ccc(NS(=O)(=O)c3cn(C)cn3)cc2C(=O)N([C@H](C)CO)C[C@@H]1C,-3.29% (inactive)
26,C[C@@H]1CN([C@H](C)CO)C(=O)Cc2cc(NC(=O)Cc3cn(C)c4ccccc34)ccc2O[C@H]1CN(C)Cc1ccc2c(c1)OCO2,27.4% [at 21 µM] (inactive)
